# Source: PubChem BioAssay (Broad Institute)
# T cruzi growth-1 – inhibitors of T. cruzi proliferation; T. cruzi beta-gal in NIH3T3, GalScreen luminescence, 90 h; inhibition, % at 8.34 µM; 77,000 compounds, 5.9% hits; AID 624255;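 active = mean inhibition above about 93%, with at least 55% of replicates each passing it, limit read from the data, passing the limit was not always enough; inconclusive = only one of those two conditions holds; inactive = neither condition holds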
# Pf Dd2 inh – inhibitors of Plasmodium falciparum Dd2 growth | P. falciparum Dd2 growth, SYBR Green, 72 h; stronger effect = lower value | activity change, % at 10 µM | 94,000 compounds, 2.3% hits; in the data active = activity change below about -80%; inconclusive = no clear call, values can overlap the other calls
# C diff HTS – blocks growth of Clostridium difficile; Clostridium difficile clinical isolate growth, OD600, 24 h; stronger effect = lower value; growth activity, negative = inhibition, % at 16 µg/mL (by protocol); 86,000 compounds, 0.25% hits;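 active = mean growth activity at or below -80% and every replicate also at or below -80%; inconclusive = mean at or below -80% but some replicate above -80%; inactive = mean growth activity above -80%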;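 also: 0% = DMSO wells and -100% = levofloxacin 16 µg/mL wells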
# T cruzi growth-2 – inhibitors of T. cruzi proliferation; shares compounds with T cruzi growth-1; T. cruzi beta-gal in NIH3T3, GalScreen luminescence, 90 h; inhibition, % at 8.35 µM; 5,600 compounds, 72% hits; AID 651739;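 active = mean replicate inhibition above about 95% and at least 55% of replicates individually reaching it, limit read from the data; inconclusive = only one of the two criteria is met; inactive = neither criterion is met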
# T cruzi growth-3 – inhibitors of T. cruzi proliferation; T. cruzi beta-gal in NIH3T3, GalScreen luminescence, 90 h; shares compounds with T cruzi growth-1; 5,600 compounds, 21% hits; inhibition, % at 2.09 µM;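 active = mean inhibition above about 95%, with at least 55% of replicates also reaching it, limit read from the data; inconclusive = meets just one of the two conditions; inactive = meets neither condition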;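 also: plate controls were neutral control median for no effect and positive control median for full effect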
# 3T3 cytotox – kills mouse NIH/3T3 fibroblasts | shares compounds with T cruzi growth-1 | 5,600 compounds, 14% hits | cytotoxicity (signal decrease), % at 8.35 µM | NIH/3T3 viability, CellTiter-Glo ATP luminescence, 90 h | AID 651742;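 active = mean signal decrease across replicates above about 35% based on untreated-well scatter, with enough replicates individually passing, limit read from the data; inconclusive = no rule stated though some were filed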;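 also: 0% = median of neutral control wells and 100% = median of positive control wells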
# NIH3T3 tox 2 – kills mouse NIH/3T3 fibroblasts. shares compounds with T cruzi growth-1. NIH/3T3 viability, CellTiter-Glo ATP luminescence, 90 h. inhibition, % at 24.9 µM. 5,600 compounds, 56% hits;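 active = mean loss of cell viability signal at or above a set limit, and enough replicates individually reaching it; inconclusive = meets only the mean limit or only the replicate share; inactive = meets neither condition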;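 also: 0% = median of neutral control wells and 100% = median of positive control wells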
# * = called active by the depositor; ? = inconclusive; nt = no result shown. An excerpt weighted towards active compounds, which were near 6.7% of everything screened.
SMILES,T cruzi growth-1,Pf Dd2 inh,C diff HTS,T cruzi growth-2,T cruzi growth-3,3T3 cytotox,NIH3T3 tox 2
CCCNC(=O)N[C@H]1CC[C@@H](CCn2cc(C3CC3)nn2)O[C@H]1CO,nt,-16,2,nt,nt,nt,nt
COc1ccccc1-c1ccc2c(c1)O[C@@H](CN(C)S(=O)(=O)c1ccccc1)[C@H](C)CN([C@H](C)CO)S2(=O)=O,?,-82*,7,105*,50,37*,39*
OC[C@H]1[C@H](c2ccc(Br)cc2)[C@@H]2CN(Cc3cncnc3)CCCCN12,110*,24,4,97*,75,-17,2
C[C@H]1CN([C@@H](C)CO)C(=O)c2cc(NS(=O)(=O)c3ccc(Cl)cc3)ccc2O[C@@H]1CN(C)Cc1ccc(Cl)c(Cl)c1,89,3,43,nt,nt,nt,nt
CN(C)CC(=O)N1CCCCN2[C@H](CO)[C@H](c3ccc(-c4cccnc4)cc3)[C@H]2C1,108*,-52,5,70,1,-6,2
COc1cccc(NC(=O)N(C)C[C@@H]2Oc3cc(C#CC4(O)CCCC4)ccc3S(=O)(=O)N([C@@H](C)CO)C[C@H]2C)c1,nt,0,4,nt,nt,nt,nt
C[C@@H]1CN([C@@H](C)CO)C(=O)c2cc(NC(=O)c3ccncc3)ccc2O[C@@H](C)CCCCO[C@@H]1CN(C)Cc1ccc(C(F)(F)F)cc1,51,-14,2,nt,nt,nt,nt
C[C@H]1CCCCO[C@@H](CN(C)Cc2ccc3c(c2)OCO3)[C@@H](C)CN([C@@H](C)CO)C(=O)c2cc(NC(=O)Nc3ccc(C(F)(F)F)cc3)ccc2O1,121*,-89*,-19,91,116*,47*,105*
COc1ccc(S(=O)(=O)Nc2ccc3c(c2)CC(=O)N([C@H](C)CO)C[C@@H](C)[C@H](CN(C)Cc2ccccc2)O3)cc1,104*,4,-2,109*,99*,-4,7
C[C@@H]1CCCCO[C@@H](CN(C)Cc2ccccc2)[C@@H](C)CN([C@H](C)CO)C(=O)c2cc(N(C)C)ccc2O1,61,13,2,nt,nt,nt,nt
C[C@@H]1CN([C@H](C)CO)C(=O)c2cccc(NC(=O)c3nc4ccccc4s3)c2O[C@@H]1CN(C)Cc1ccccc1,?,-46,1,100*,50,1,26
CCCNC(=O)N1C[C@H](C)[C@H](OC)CN(C)C(=O)c2cc(NC(=O)CC)ccc2OC[C@@H]1C,41,3,nt,nt,nt,nt,nt
C/C=C/c1ccc([C@@H]2[C@@H](CO)N(c3nc(CC)cs3)[C@H]2C#N)cc1,81,-17,29,nt,nt,nt,nt
O=C(Cc1ccccc1)N1CC(=O)N2[C@H](CO)[C@@H](c3ccc(C#CCc4ccccc4)cc3)[C@H]2C1,nt,-43,38,nt,nt,nt,nt
C[C@@H]1CN([C@H](C)CO)C(=O)c2cc(/C=C/c3ccccc3)cnc2O[C@H]1CN(C)Cc1cccnc1,59,-34,-5,nt,nt,nt,nt
C[C@@H]1CN([C@@H](C)CO)C(=O)c2cc(NS(=O)(=O)c3ccc(Cl)cc3)ccc2O[C@@H](C)CCCCO[C@H]1CN(C)C(=O)Nc1cccc2ccccc12,96*,-77,-9,107*,102*,-13,13
C[C@H](O)C#Cc1ccc2c(c1)O[C@@H](CN(C)Cc1ccncc1)[C@H](C)CN([C@@H](C)CO)S2(=O)=O,110*,-41,2,98*,73,32,50*
Cc1noc(C)c1S(=O)(=O)Nc1cccc2c1O[C@H](CN(C)C(=O)Nc1ccccc1)[C@H](C)CN([C@@H](C)CO)C2=O,-2,-20,-5,nt,nt,nt,nt
CCNC(=O)C[C@H]1CC[C@@H]2[C@@H](COc3ccc(NC(=O)c4cscn4)cc3C(=O)N2C)O1,-46,-2,-12,nt,nt,nt,nt
CCCN(C)C[C@H]1Oc2cc(C#CC3CCCCC3)ccc2S(=O)(=O)N([C@@H](C)CO)C[C@@H]1C,58,-22,18,nt,nt,nt,nt
COC(=O)[C@H]1[C@H](CO)[C@H]2Cn3c(ccc(-c4ccccc4)c3=O)[C@H]2N1Cc1cccc(F)c1,87,-7,3,nt,nt,nt,nt
CC(=O)N1[C@@H]2c3ccc(-c4ccc(F)cc4)c(=O)n3C[C@@H]2[C@@H](CO)[C@@H]1C(=O)N(C)C,70,12,2,nt,nt,nt,nt
COC(=O)[C@@H]1[C@@H](CO)[C@@H]2Cn3c(ccc(C4=CCCCC4)c3=O)[C@@H]2N1Cc1cccnc1,nt,34,-3,nt,nt,nt,nt
O=C(Nc1cccc(F)c1)N[C@H]1CC[C@@H](CCNS(=O)(=O)c2cccc(Cl)c2)O[C@@H]1CO,16,-19,nt,nt,nt,nt,nt
CC(C)NC[C@H]1[C@H](c2ccc(C3=CCCCC3)cc2)[C@@H](CO)N1C(=O)NC(C)C,98*,-42,43,104*,48,33,104*
SMILES,T cruzi growth-1,Pf Dd2 inh,C diff HTS,T cruzi growth-2,T cruzi growth-3,3T3 cytotox,NIH3T3 tox 2
C[C@H]1CN([C@@H](C)CO)C(=O)c2cccc(NC(=O)Nc3ccc(C(F)(F)F)cc3)c2O[C@@H]1CN(C)S(=O)(=O)c1cccs1,85,-8,-5,nt,nt,nt,nt
CO[C@H]1CN(C)C(=O)c2ccc(NC(C)=O)cc2OC[C@H](C)N(C(=O)CC2CC2)C[C@H]1C,-22,-35,nt,nt,nt,nt,nt
CN(C)CC(=O)N1[C@@H](C#N)[C@H](c2ccc(C#CC3CC3)cc2)[C@@H]1CO,96*,0,0,97*,45,-19,-10
CCCC(=O)Nc1ccc2c(c1)OC[C@H](C)N(Cc1ccc(F)cc1)C[C@@H](C)[C@H](OC)CN(C)C2=O,?,-61,nt,nt,nt,nt,nt
C[C@@H]1CN([C@H](C)CO)S(=O)(=O)c2ccc(C#Cc3ccccc3)cc2O[C@H]1CN(C)C(=O)Nc1ccccc1,122*,-70,-48,109*,85,37*,50*
COc1cccc(-c2ccc([C@@H]3[C@@H](CO)N(C(=O)C4CC4)C34CN(C(C)=O)C4)cc2)c1,nt,23,-2,nt,nt,nt,nt
C[C@H](CO)N1C[C@H](C)[C@H](CN(C)Cc2ccc(Cl)c(Cl)c2)Oc2c(NS(=O)(=O)c3ccc(F)cc3)cccc2C1=O,-37,-15,8,nt,nt,nt,nt
CCCNC(=O)[C@@H]1[C@@H](CO)[C@@H]2Cn3c(cccc3=O)[C@H]1N2C(=O)C1CCCC1,38,2,4,nt,nt,nt,nt
C[C@H](CO)N1C[C@H](C)[C@@H](CN(C)C(=O)Nc2ccc3c(c2)OCO3)Oc2ccc(NC(=O)CCCCCC(=O)Nc3ccccc3N)cc2C1=O,nt,15,2,nt,nt,nt,nt
Cc1ccc(-c2cnc3c(c2)C(=O)N([C@@H](C)CO)C[C@H](C)[C@H](CN(C)Cc2ccccc2F)O3)cc1,100*,-30,4,107*,32,9,44*
C[C@@H]1CN([C@H](C)CO)C(=O)c2cc(-c3ccncc3)cnc2O[C@H]1CN(C)C(=O)Nc1ccc2c(c1)OCO2,115,-42,-3,nt,nt,nt,nt
